Data as given in ChEMBL document CHEMBL1157539, “Thousands of chemical starting points for antimalarial lead identification” (Nature, 2010).

Assays:
Assay type in all cases: functional
Plasmodium falciparum [1] = experiment: GSK_TCMDC: Inhibition of Plasmodium falciparum 3D7 in whole red blood cells, using parasite LDH activity as an index of growth. Test compounds present at 2uM
Plasmodium falciparum [2] = experiment: GSK_TCMDC: Inhibition of Plasmodium falciparum Dd2 in whole red blood cells, using parasite LDH activity as an index of growth. Test compounds present at 2uM
HepG2 = experiment: GSK_TCMDC: Percent inhibition of human HepG2 cell line. Test compounds present at 10uM.

SMILES | Inhibition (Plasmodium falciparum [1]) [%] | Inhibition (Plasmodium falciparum [2]) [%] | Inhibition (HepG2) [%]
COc1cccc2cc(C(=O)N[C@@H](CC(C)C)C(=O)N[C@H](/C=N/N3C(=O)CN(Cc4ccccc4)C3=O)CCc3ccccc3)oc12 | 85 | 52 | 14
CCOC(=O)C1=C(C)NC2=C(C(=O)C(C(=O)OC)C(C)C2)C1c1cc(Br)c(OCC)c(OC)c1 (stereo not drawn) | 100 | 99 | 8
CN(C)CCNc1cc(-c2ccc3ccccc3c2)nc2ccccc12 | 100 | 58 | 24
COc1ccc(CCNC(=O)c2ccccc2O)cc1-c1ccc(C(C)(C)C)cc1 | 95 | 96 | 25
CN1CCC(NCc2ccc(S(=O)(=O)Nc3ccc(Oc4cccc(Cl)c4)cc3)cc2)CC1.O=C(O)C(F)(F)F | 99 | 5 | 47
CCC[C@@H]([C@@H](CC1CCCCC1)C(=O)NC(C(=O)Nc1nccs1)C(CC)c1ccccc1)N(O)C=O (stereo partly drawn) | 89 | 19 | 50
O=C(NC1CCN(CCN2CCc3ccccc3CC2)CC1)c1ccc(-c2ccc(C(F)(F)F)cc2)cc1 | 99 | 43 | 45
C[C@H](Cc1ccc(OCCCOc2ccc(C[C@@H](C)NC[C@H](O)c3cccc(Cl)c3)cc2)cc1)NC[C@H](O)c1cccc(Cl)c1.Cl | 99 | 92 | 99
COc1ccc(-c2cccc(NC(=O)c3ccc(C#N)cc3)c2)cc1CNC(C)C.O=C(O)C(F)(F)F | 100 | 14 | 25
CCNC(=O)Nc1cccc(-c2ccc(-c3nc4cccc(C)c4[nH]3)s2)c1 | 96 | 20 | 32
O=C(NCC1CC1)C1CCN(C(c2ccc(Cl)cc2)c2ccc(Cl)cc2)CC1 | 99 | 95 | 3
Cc1ccc(-c2nnc(Nc3ccc(C(=O)N4CCCCC4)cc3)c3ccccc23)cc1S(=O)(=O)NCC1CCCO1 (stereo not drawn) | 99 | 99 | 0
CN(C(=O)NCCc1ccccc1)C1CCN(CCCCCNC(=O)/C=C/c2ccc(Cl)c(Cl)c2)CC1 | 93 | 11 | 43
CC(C)Nc1ccc(Nc2ccnc3cc4ccccc4cc23)cc1 | 100 | 81 | 37
CCNc1cc(C)nc(Nc2ccc(F)cc2)n1 | 100 | 57 | 1
O=C(N[C@@H](CC1CCCCC1)C(=O)NCCN1CCCCC1)c1ccc(O)c(-c2ccc(Cl)c(Cl)c2)c1 | 97 | 99 | 14
CCOC(=O)CCCCCNC[C@H](O)c1ccccc1.Cl | 98 | 0 | 2
COc1ccc(Cl)cc1N1CCN(CCCNC(=O)c2ccc(-c3nc4ccc(C(F)(F)F)cc4[nH]3)c(C)c2)CC1 | 95 | 14 | 6
CCCc1cn2c3c(cc(C(=O)N[C@@H](Cc4ccccc4)[C@H](O)CNC4CCOCC4)cc13)N(C)S(=O)(=O)CC2.O=CO | 99 | 98 | 1
Cn1nc(-c2ccc(CNC3CCc4ccccc43)cc2)c2cnc(NCCN3CCCC3)nc21 (stereo not drawn) | 99 | 17 | 21
Cc1cc(-c2nc3ccc(CN4CCN(C)CC4)cc3[nH]2)nn1Cc1cc(Cl)ccc1OCc1ccccc1.Cl | 100 | 52 | 3

SMILES | Inhibition (Plasmodium falciparum [1]) [%] | Inhibition (Plasmodium falciparum [2]) [%] | Inhibition (HepG2) [%]
CN(C)C(=O)CCCn1c(CNCCCNc2cc(=O)c3ccccc3[nH]2)cc2c(Cl)cc(Cl)cc21.Cl | 89 | 0 | 1
COc1cc(C(=O)Nc2cccc(-c3cn4cccc(C)c4n3)c2)cc(OC)c1OC | 99 | 77 | 0
CCOc1cc(C(=O)NCCN2CCCCC2)ccc1-c1nc2cc(Cl)ccc2[nH]1 | 99 | 8 | 4
CCNc1nc(OCC(F)(F)F)nc(N(c2ccccc2)c2ccccc2)n1 | 100 | 83 | 5
COc1ccccc1CCNc1nc(C)cc(N[C@@H](CC(C)C)C(=O)NCc2cccs2)n1.O=C(O)C(F)(F)F | 96 | 31 | 20
Cc1c(Cc2ccccc2Br)cnc2nc(N)nc(N)c12.Cl | 88 | 97 | 67
COc1cccc2cc(C(=O)N[C@@H](CC(C)C)C(=O)N[C@H](/C=N/NC(=O)N3CCN(C)CC3)CCc3ccccc3)oc12.Cl | 85 | 73 | 1
O=C(Nc1cccc(-c2nn3ccccc3c2-c2ccnc(Nc3ccccc3)n2)c1)c1c(F)cccc1F | 98 | 98 | 69
COc1ccccc1N(C)CCNc1cc(C)nc(Nc2ccccc2)n1 | 96 | 13 | 10
Cc1cc(C2CCN(CCCCNC(=O)c3ccc(-c4ccc(C(F)(F)F)cc4)cc3)CC2)c(C)cc1OCCOC1CCCCO1 (stereo not drawn) | 95 | 5 | 30
Cc1cc(NC(=O)c2ccsc2)ccc1OC1CCN(Cc2ccc(F)cc2)CC1.O=C(O)C(F)(F)F | 83 | 47 | 9
Br.C=CCc1cc(Br)ccc1OCCCON1C(N)=NC(N)=NC1(C)C | 95 | 97 | 61
CC(CN(C)C)Oc1ccc2nc(-c3cccc(OCc4ccccc4)c3)[nH]c2c1C#N (stereo not drawn) | 100 | 94 | 57
O=C(NC1CCN(c2ccnc3cc(Cl)ccc23)C1)c1ccccc1F.O=C(O)C(F)(F)F (stereo not drawn) | 100 | 71 | 8
Oc1ccc(OCc2ccccn2)cc1 | 98 | 0 | 5
CS(=O)(=O)n1c(CN2CCN(c3ncc(C(F)(F)F)cc3Cl)CC2)nc2ccccc21 | 83 | 59 | 0
Oc1ccc(Br)cc1C(O)CNCc1ccccc1OCc1ccccc1 (stereo not drawn) | 100 | 100 | 25
Br.CN(CCON1C(=N)N=C(N)NC1(C)C)c1ccccc1 | 97 | 93 | 64
Cc1ccc(-c2nc3cc(C(=O)NC4CCN(Cc5ccccc5)CC4)ccc3[nH]2)cc1 | 100 | 53 | 20
CCNc1cc(C)nc(Nc2ccccc2)n1 | 92 | 8 | 16
Oc1cc(Nc2ccnc3cc(-c4cccc(CN5CCOCC5)c4)ccc23)c(F)cc1Cl | 100 | 89 | 12

SMILES | Inhibition (Plasmodium falciparum [1]) [%] | Inhibition (Plasmodium falciparum [2]) [%] | Inhibition (HepG2) [%]
COc1ccc2nc(C)cc(Nc3ccc(Oc4ccc5ccccc5c4Cl)c(Cl)c3)c2c1 | 100 | 98 | 32
CC(=O)c1cccc(NC(=O)N2CCCN(CCCCCNC(=O)/C=C/c3ccc(Cl)c(Cl)c3)CC2)c1 | 93 | 0 | 13
CCNc1cc(C(=O)N[C@@H](Cc2ccccc2)[C@H](O)CNCc2ccc3c(c2)OCCO3)cc(N2CCCCS2(=O)=O)c1.O=CO | 95 | 45 | 0
O=C(NC1CCCCN(Cc2ccccc2O)C1)c1cc(F)cc(F)c1.O=C(O)C(F)(F)F (stereo not drawn) | 89 | 52 | 7
O=C(Nc1cccc(CN2CCN(C(=O)c3ccccc3)CC2)c1)c1ccco1.O=C(O)C(F)(F)F | 95 | 42 | 6
Cl.Oc1ccc2[nH]c(-c3cccs3)nc2c1CN1CCC(N2CCCC2)CC1 | 100 | 13 | 6
COc1c(C2CCN(CCCCNC(=O)c3cc(-c4ccc(Cl)cc4)oc3C)CC2)ccc2c1CCCC2 | 97 | 27 | 93
COc1cc(CNC[C@@H](O)[C@H](Cc2ccccc2)NC(=O)c2cc(OC(C)C)cc(N3CCCS3(=O)=O)c2)cc(OC)c1.Cl | 97 | 72 | 0
COc1ccc(-c2ccccc2CNC2Cc3ccccc3C2)cc1S(=O)(=O)NCCN1CCCC1.O=C(O)C(F)(F)F | 96 | 47 | 18
COc1cc(Nc2ccnc3ccc(C(F)(F)F)cc23)cc(OC)c1OC | 100 | 100 | 15
CC(CN1CCN(C)CC1)C(=O)Nc1cccc(-c2ccc(-c3nc4ccccc4[nH]3)cc2)c1 (stereo not drawn) | 95 | 38 | 2
O=[N+]([O-])c1cccc(S(=O)(=O)N2CCN(CC(O)COc3ccc(-c4ccccc4)cc3)CC2)c1 (stereo not drawn) | 94 | 32 | 11
Clc1ccc(Cc2nc3ccccc3[nH]2)cc1Cl | 98 | 2 | 5
Cc1c(C)c2c(c(C)c1O)CC[C@@](C)(C(=O)N1CCC(CCN3CCC(c4c[nH]c5ccccc45)CC3)CC1)O2 | 98 | 91 | 37
Br.Cc1cc(C)c(C)c(OCCCON2C(=N)N=C(N)NC2(C)C)c1C | 94 | 95 | 64
Cc1noc(C)c1-c1cccc(CNCc2ccc(-c3ccc(-c4nc5cccc(C)c5[nH]4)cc3)cc2)c1.O=C(O)C(F)(F)F | 100 | 95 | 28
Cl.O=C1COc2cc(Cl)c(CNC3CCN(CCc4ccnc5c(F)cc(F)cc45)CC3)nc2N1 | 98 | 49 | 96
CC(C)CC(=O)Nc1cc(=O)[nH]c2nc(-c3ccccc3)nn12 | 89 | 85 | 0
COc1ccccc1C1CCN(C2CCC(NC(=O)c3ccc4[nH]c(-c5ccc(C)cc5)nc4c3)CC2)CC1 (stereo not drawn) | 100 | 100 | 100
